# Measurements from paper PMC7862700, “An all-to-all approach to the identification of sequence-specific readers for epigenetic DNA modifications on cytosine”.
# Key:
# Assay in all cases: DAPPL (digital affinity profiling via proximity ligation, sequencing); 10 mM Tris-HCl pH 7.5, 50 mM NaCl, 1 mM DTT, 4% glycerol, room temperature, 30 min; GST-TFs on glutathione beads, 16-mer random dsDNA library, 0.1% formaldehyde crosslink after washing; high values mean tight binding
# Conditions in all cases: protein: recombinant; tags: N-terminal GST; dsDNA, one strand shown
# [1] = target: T1, ERG (Homo sapiens, UniProt P11308 1-479)
# T1 sequence: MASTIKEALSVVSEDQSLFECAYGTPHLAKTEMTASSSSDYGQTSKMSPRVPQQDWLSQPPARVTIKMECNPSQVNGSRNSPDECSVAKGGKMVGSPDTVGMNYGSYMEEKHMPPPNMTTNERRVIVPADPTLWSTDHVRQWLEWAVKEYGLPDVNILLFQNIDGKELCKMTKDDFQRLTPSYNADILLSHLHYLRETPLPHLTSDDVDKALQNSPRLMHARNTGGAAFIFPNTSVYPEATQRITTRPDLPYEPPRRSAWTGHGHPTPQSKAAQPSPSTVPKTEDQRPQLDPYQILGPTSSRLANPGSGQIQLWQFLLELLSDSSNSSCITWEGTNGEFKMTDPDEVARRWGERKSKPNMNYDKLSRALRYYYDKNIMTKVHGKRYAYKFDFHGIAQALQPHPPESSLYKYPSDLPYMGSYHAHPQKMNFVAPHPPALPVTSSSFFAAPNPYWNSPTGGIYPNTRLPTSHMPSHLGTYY
# Summary of the method: (§1)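 Human transcription factors fused to GST were expressed in yeast, captured on glutathione beads, given DNA barcodes and pooled with a GST-only negative control. Pools were incubated with 200 nmole of a 16-mer random double-stranded DNA library in Tris/NaCl/DTT/glycerol buffer at room temperature for 30 min. They were then washed, crosslinked with 0.1% formaldehyde, proximity-ligated (BsaI/T4 ligase, 1 h, 37 °C), PCR-amplified and sequenced on an Illumina NextSeq500. Binding signal is each 6-mer's read frequency for a factor divided by its frequency for the GST control.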
# [2] = target: T2, ETV7 (Homo sapiens, UniProt Q9Y603 1-341)
# T2 sequence: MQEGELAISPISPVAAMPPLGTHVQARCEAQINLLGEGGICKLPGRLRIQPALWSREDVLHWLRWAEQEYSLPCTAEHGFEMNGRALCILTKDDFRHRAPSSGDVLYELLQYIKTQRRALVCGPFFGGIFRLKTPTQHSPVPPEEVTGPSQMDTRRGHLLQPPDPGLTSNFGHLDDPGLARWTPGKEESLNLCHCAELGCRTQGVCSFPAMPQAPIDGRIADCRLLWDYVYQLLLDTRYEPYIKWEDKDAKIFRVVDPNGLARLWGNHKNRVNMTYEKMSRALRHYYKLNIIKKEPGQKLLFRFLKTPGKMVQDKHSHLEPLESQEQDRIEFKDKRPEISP
# Summary of the method: as §1
# [3] = target: T3, EHF (Homo sapiens, UniProt Q9NZC4 1-300)
# T3 sequence: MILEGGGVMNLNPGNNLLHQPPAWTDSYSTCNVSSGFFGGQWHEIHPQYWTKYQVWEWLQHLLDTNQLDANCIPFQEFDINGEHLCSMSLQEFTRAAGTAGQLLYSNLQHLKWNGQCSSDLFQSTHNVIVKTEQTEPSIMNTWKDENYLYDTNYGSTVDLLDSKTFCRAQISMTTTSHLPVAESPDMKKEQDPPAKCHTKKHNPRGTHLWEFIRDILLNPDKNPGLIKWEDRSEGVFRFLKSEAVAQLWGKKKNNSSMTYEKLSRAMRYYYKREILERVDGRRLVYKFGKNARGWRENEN
# Summary of the method: as §1
# [4] = target: T4, ELF5 (Homo sapiens, UniProt Q9UKW6-2 1-255)
# T4 sequence: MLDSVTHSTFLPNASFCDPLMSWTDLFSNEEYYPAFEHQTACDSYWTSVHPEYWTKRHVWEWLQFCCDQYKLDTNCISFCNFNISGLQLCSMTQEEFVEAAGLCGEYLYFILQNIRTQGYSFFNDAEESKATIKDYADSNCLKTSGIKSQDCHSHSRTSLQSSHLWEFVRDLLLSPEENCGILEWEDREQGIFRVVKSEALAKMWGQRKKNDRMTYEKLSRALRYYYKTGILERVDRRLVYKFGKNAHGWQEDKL
# Summary of the method: as §1
# [5] = target: T5, ERF (Homo sapiens, UniProt P50548 1-548)
# T5 sequence: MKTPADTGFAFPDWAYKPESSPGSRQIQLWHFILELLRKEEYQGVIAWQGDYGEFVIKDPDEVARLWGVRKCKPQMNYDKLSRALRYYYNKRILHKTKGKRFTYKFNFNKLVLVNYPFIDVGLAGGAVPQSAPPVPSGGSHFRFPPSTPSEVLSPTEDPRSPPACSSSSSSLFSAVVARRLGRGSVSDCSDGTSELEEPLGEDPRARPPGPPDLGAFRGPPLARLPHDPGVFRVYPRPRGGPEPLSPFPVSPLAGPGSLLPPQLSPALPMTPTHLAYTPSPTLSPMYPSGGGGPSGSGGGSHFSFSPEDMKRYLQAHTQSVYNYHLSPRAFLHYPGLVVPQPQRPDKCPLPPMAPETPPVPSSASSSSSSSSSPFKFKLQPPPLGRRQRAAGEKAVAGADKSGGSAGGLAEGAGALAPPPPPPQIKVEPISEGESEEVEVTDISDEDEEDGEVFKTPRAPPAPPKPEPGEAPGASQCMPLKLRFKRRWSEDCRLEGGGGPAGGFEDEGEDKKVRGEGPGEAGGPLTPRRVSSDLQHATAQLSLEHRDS
# Summary of the method: as §1
# [6] = target: SPIB (Homo sapiens, UniProt Q01892 1-262)
# Summary of the method: as §1
# [7] = target: T6, ELK3 (Homo sapiens, UniProt P41970 1-407)
# T6 sequence: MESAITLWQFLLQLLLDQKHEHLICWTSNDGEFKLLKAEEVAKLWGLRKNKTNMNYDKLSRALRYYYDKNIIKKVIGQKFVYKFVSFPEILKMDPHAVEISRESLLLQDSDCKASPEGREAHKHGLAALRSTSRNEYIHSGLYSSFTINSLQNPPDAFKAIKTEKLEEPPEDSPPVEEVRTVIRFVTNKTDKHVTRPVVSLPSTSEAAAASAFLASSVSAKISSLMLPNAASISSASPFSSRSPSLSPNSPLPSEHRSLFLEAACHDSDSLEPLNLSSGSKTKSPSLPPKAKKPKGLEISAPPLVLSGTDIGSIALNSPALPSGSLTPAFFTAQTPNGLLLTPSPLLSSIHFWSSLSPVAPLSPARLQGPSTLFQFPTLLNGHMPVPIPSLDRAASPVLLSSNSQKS
# Summary of the method: as §1
# [8] = target: T7, ETV3L (Homo sapiens, UniProt Q6ZN32 1-361)
# T7 sequence: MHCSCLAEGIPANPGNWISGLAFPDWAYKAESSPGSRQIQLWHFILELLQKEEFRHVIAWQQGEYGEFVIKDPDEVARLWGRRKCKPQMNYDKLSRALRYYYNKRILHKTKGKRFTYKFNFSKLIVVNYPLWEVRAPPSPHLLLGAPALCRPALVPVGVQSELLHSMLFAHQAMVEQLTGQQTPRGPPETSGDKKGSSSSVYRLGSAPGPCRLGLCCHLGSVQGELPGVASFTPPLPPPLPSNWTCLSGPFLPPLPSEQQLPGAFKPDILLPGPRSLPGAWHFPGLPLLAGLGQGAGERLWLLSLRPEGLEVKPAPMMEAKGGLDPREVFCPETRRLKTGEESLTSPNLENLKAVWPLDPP
# Summary of the method: as §1
# [9] = target: T8, GABPA (Homo sapiens, UniProt Q06546 1-454)
# T8 sequence: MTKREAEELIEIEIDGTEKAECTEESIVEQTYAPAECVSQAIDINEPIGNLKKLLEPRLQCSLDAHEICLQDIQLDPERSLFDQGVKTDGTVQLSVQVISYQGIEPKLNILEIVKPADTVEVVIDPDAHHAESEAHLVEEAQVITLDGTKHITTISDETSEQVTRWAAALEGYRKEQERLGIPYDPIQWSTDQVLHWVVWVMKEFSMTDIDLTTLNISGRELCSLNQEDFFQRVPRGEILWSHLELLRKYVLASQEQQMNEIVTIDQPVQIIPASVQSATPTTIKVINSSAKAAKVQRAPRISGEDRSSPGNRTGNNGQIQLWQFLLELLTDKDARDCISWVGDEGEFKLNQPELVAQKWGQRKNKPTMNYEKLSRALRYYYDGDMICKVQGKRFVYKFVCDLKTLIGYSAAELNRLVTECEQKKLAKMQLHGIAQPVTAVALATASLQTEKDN
# Summary of the method: as §1
# [10] = target: ELF1 (Homo sapiens, UniProt P32519 1-619)
# Summary of the method: as §1
# [11] = target: T9, FEV (Homo sapiens, UniProt Q99581 1-238)
# T9 sequence: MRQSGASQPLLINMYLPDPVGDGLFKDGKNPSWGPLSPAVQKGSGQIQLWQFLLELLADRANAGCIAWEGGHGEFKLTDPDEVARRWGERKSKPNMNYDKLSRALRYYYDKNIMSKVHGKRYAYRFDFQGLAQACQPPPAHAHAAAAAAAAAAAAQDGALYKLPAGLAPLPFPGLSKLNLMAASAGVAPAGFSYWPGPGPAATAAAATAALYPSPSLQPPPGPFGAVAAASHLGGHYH
# Summary of the method: as §1
# [12] = target: T10, ETV3 (Homo sapiens, UniProt P41162-2 1-143)
# T10 sequence: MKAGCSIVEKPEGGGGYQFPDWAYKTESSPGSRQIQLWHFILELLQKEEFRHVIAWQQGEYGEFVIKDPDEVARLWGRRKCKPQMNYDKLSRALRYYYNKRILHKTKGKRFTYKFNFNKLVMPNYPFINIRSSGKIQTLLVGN
# Summary of the method: as §1
# SPIB, sequence (Q01892 whole entry): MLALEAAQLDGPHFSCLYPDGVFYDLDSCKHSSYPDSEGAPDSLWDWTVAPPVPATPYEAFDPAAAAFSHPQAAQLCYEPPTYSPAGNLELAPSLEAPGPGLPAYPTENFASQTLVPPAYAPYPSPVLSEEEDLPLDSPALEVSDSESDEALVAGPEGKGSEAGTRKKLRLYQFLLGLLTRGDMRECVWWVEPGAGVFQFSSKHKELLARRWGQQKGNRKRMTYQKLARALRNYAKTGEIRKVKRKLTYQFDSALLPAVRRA
# ELF1, sequence (P32519 whole entry): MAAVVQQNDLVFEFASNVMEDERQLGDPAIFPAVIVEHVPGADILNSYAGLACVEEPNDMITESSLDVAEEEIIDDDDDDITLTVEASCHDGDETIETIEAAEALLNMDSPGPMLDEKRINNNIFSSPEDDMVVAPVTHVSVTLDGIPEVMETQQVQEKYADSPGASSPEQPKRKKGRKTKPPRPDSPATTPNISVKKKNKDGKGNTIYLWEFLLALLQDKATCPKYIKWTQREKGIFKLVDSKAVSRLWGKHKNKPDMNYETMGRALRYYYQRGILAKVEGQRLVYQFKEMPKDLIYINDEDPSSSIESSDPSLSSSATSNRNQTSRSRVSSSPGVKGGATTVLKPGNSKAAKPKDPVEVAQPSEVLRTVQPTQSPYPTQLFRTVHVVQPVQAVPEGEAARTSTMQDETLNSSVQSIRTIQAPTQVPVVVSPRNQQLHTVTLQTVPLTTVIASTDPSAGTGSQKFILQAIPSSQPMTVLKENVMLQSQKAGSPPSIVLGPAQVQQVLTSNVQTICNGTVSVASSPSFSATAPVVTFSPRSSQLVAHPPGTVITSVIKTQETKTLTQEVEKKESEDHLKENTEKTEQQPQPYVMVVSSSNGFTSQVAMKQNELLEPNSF
sequence,measurement,setting,value
CCTGTC,binding signal,[1],"1.01 fold enrichment (6-mer frequency, TF over GST control)"
same,binding signal,[2],"1.03 fold enrichment (6-mer frequency, TF over GST control)"
CGGTAA,binding signal,[3],"1.01 fold enrichment (6-mer frequency, TF over GST control)"
same,binding signal,[4],"1.05 fold enrichment (6-mer frequency, TF over GST control)"
GTGGAC,binding signal,[5],"1.03 fold enrichment (6-mer frequency, TF over GST control)"
GCTGTC,binding signal,[3],"1 fold enrichment (6-mer frequency, TF over GST control)"
same,binding signal,[5],"1.03 fold enrichment (6-mer frequency, TF over GST control)"
GACGAT,binding signal,[5],"1.02 fold enrichment (6-mer frequency, TF over GST control)"
same,binding signal,[2],"1 fold enrichment (6-mer frequency, TF over GST control)"
CAGTTT,binding signal,[6],"1.03 fold enrichment (6-mer frequency, TF over GST control)"
same,binding signal,[7],"1.04 fold enrichment (6-mer frequency, TF over GST control)"
same,binding signal,[5],"1.01 fold enrichment (6-mer frequency, TF over GST control)"
GACACC,binding signal,[8],"1.01 fold enrichment (6-mer frequency, TF over GST control)"
AGGACT,binding signal,[9],"1.05 fold enrichment (6-mer frequency, TF over GST control)"
same,binding signal,[10],"1 fold enrichment (6-mer frequency, TF over GST control)"
same,binding signal,[11],"1.01 fold enrichment (6-mer frequency, TF over GST control)"
same,binding signal,[12],"1.06 fold enrichment (6-mer frequency, TF over GST control)"
TTGGAC,binding signal,[5],"1.02 fold enrichment (6-mer frequency, TF over GST control)"
same,binding signal,[12],"1.01 fold enrichment (6-mer frequency, TF over GST control)"
